In PubChem BioAssay one finds composite z-score and z-score data, which are given here for 18 molecules.

Assay [1] relates to XIP peptide (Xip251-270) binding. The assay is described as follows: small-molecule binders of XIP peptide, primary screen, biochemical, small-molecule microarray, fluorescence 635/667 nm, 0.1 µg/mL protein (AID 1182). The note with it: fluorescent protein binding, 635 nm, higher = more signal, called active from +8 up or from −8 down.
In a further assay the test system is XIP peptide (Xip251-270). The assay is described as follows: small-molecule binders of XIP peptide, primary screen, biochemical, small-molecule microarray, fluorescence 635/667 nm, 0.5 µg/mL protein (AID 1183). The following applies: small-molecule microarray binding, fluorescence 635 nm; higher = more signal.
The nature of assay [2]: Plasmodium falciparum growth inhibition, primary screen, strain 3D7, DAPI fluorescence, 100 nL (AID 1184).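 Further: parasites grown inside human red blood cells in medium with human serum.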 The note with it: P. falciparum 3D7 growth, 3 d, higher = more signal.
For assay [3], the target named is Homeobox protein Hox-A13 (Mus musculus) (UniProt Q62424). The assay is described as follows: inhibitors of HoxA13-DNA binding, primary screen, biochemical, fluorescence polarization, labeled oligonucleotide (AID 1185). The note with it: 15 min, higher = more signal, called active from +8 up or from −8 down. A general note: Polarisation of emitted light reports the rotation of a fluorescent probe.

A short description of assay [4]: inhibitors of hydroxyurea-induced Chk1 phosphorylation, primary screen, imaging, HeLa, phospho-Chk1 antibody, percent positive cells (AID 1186). The note with it: hydroxyurea-induced phospho-Chk1 immunofluorescence imaging, higher = more signal.
Assay [5] in a line: inhibitors of hydroxyurea-induced Chk1 phosphorylation, primary screen, imaging, HeLa, phospho-Chk1 nuclear intensity (AID 1187). The following applies: hydroxyurea-induced phospho-Chk1 immunofluorescence imaging, higher = more signal.

The source made the active and inactive calls. Unless noted, how the calls were made is not given here.

Homeobox protein Hox-A13 (Mus musculus), sequence (Q62424 whole entry, looked up): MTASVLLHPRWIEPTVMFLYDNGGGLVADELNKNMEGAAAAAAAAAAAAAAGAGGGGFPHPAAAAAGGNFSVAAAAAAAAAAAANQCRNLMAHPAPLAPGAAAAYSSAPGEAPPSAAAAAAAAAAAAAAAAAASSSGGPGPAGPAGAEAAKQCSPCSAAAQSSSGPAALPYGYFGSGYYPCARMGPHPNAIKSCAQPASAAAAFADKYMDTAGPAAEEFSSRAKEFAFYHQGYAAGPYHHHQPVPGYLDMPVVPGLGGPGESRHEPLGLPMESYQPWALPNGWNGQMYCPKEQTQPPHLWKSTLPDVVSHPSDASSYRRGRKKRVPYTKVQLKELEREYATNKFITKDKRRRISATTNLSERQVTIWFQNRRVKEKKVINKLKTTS

Consider `C=C(C(=O)CC[C@H](OC(C)=O)c1ccccc1OCCO)C(C)C`, for which the composite z-score in assay [1] is -0.571 (inactive); in the assay with XIP peptide (Xip251-270), 0.332. For the same molecule, the z-score in assay [2] was -2.09; in assay [3], -0.163 (inactive); in assay [4], -0.145 (inactive); in assay [5], -0.0797 (inactive).
`O=C1O[C@@H](c2ccccc2)[C@@H](c2ccccc2)N2[C@@H](c3ccc(OCCO)cc3)[C@]3(C(=O)Nc4ccc(C#CCCO)cc43)[C@@H](C(=O)NC[C@H](O)c3ccccc3)[C@H]12`: the values for the composite z-score (in assay [1]; in the assay with XIP peptide (Xip251-270)) were 0.0796 (inactive) and 0.822, respectively. Further, the z-score was -0.271 in assay [2], -3.67 (inactive) in assay [3], -0.174 (inactive) in assay [4] and -0.317 (inactive) in assay [5].
In the case of `C=C(CCCC)/C(=C/C[C@@H](OC(C)=O)c1ccccc1OCCO)c1cc(C(=O)OC)ccc1OC`, the composite z-score in assay [1] is -0.0324 (inactive); in the assay on XIP peptide (Xip251-270), 0.906. Also, the z-score is -2.51 in assay [2], -4.39 (inactive) in assay [3], -0.402 (inactive) in assay [4] and 0.114 (inactive) in assay [5].
`NCCCCCNC(=O)[C@H]1C[C@H]2C(=O)N3CCC[C@H]3C(=O)N2[C@H]1c1ccc(O)cc1`: the composite z-score was 0.705 (inactive) in assay [1] and 0.718 with XIP peptide (Xip251-270). The z-score in assay [2] is -0.0006; in assay [3] it was -2.09 (inactive); in assay [4], -0.15 (inactive); in assay [5] it was -0.265 (inactive).
Turning to `COC(=O)c1c(CC[C@@H](CO)NC(=O)N[C@@H](Cc2ccccc2)Cn2cc(-c3ccccn3)nn2)oc(C(=O)N2CCOCC2)c1C(=O)OC`, the composite z-score in assay [1] is 0.53 (inactive); in the assay with XIP peptide (Xip251-270) it was 0.0134. Besides, the z-score in assay [2] was -0.671; in assay [3] it was -2.7 (inactive); in assay [4] it was 0.101 (inactive); in assay [5], 0.0064 (inactive).
`CC1CC/C=C\[C@H]2OC34C=CCN(Cc5ccccc5)C(=O)[C@H]3N(C(C)CO)C(=O)[C@@H]4C2C(=O)O1` (stereo partly drawn): the composite z-score in assay [1] was -0.49 (inactive); in the assay with XIP peptide (Xip251-270), 0.0057. The z-score in assay [2] was -0.562; in assay [3] it was -5.87 (inactive); in assay [4], -0.682 (inactive); in assay [5], -0.602 (inactive).
For `COC(=O)c1c(CC[C@@H](CO)NC(=O)N[C@H](Cc2ccccc2)Cn2cc(-c3ccccn3)nn2)oc(C(C)=O)c1C(=O)OC`, the composite z-score in assay [1] was 0.593 (inactive); in the assay on XIP peptide (Xip251-270) it was 0.0667. Also, the z-score in assay [2] was 0.0007; in assay [3], -4.84 (inactive); in assay [4] it was 0.269 (inactive); in assay [5], 0.15 (inactive).
Regarding `C=CCNC(=O)[C@@H]1[C@H]2C(=O)O[C@H](c3ccccc3)[C@H](c3ccccc3)N2[C@H](c2ccc(OCCO)cc2)[C@@]12C(=O)N(C(=O)OCCOC)c1ccc(C#CCNC(N)=O)cc12`, the composite z-score was -0.121 (inactive) in assay [1] and 0.842 with XIP peptide (Xip251-270). The z-score in assay [2] is -1.29; in assay [3], -1.4 (inactive); in assay [4], 0.111 (inactive); in assay [5], 0.487 (inactive).
Turning to `COCCCNC(=O)[C@@]1(Cc2ccccc2)N=C(c2ccc(OCCCO)cc2)O[C@H]1c1ccccc1CN=[N+]=[N-]`, the composite z-score in assay [1] is 0.596 (inactive); with XIP peptide (Xip251-270) it was 0.801. In addition, the z-score in assay [2] is -2.62; in assay [3] it was -3.07 (inactive); in assay [4], 0.0048 (inactive); in assay [5], -0.194 (inactive).
Consider `CC(C)CCC[C@@H](C)[C@H]1CC[C@@]2(C)C3=C(CC[C@]12C)[C@@]1(C)CC[C@H](OC(=O)c2ccc(C(F)(F)F)nc2)C(C)(C)C1CC3` (stereo partly drawn), for which the composite z-score in assay [1] was 0.106 (inactive); with XIP peptide (Xip251-270) it was -0.176. In addition, the z-score in assay [2] is -0.145; in assay [3], -1.23 (inactive); in assay [4], -0.887 (inactive); in assay [5], -0.365 (inactive).
As for `COc1ccc(C#Cc2ccc3c(c2)[C@]2(C(=O)N3)[C@H](c3ccc(O)cc3)N3[C@H](c4ccccc4)[C@H](c4ccccc4)OC(=O)[C@H]3[C@@H]2C(=O)N2CCc3cc(OC)c(OC)cc3C2)cc1`, the composite z-score in assay [1] is 0.409 (inactive); in the assay on XIP peptide (Xip251-270), 0.465. For the same molecule, the z-score is -2 in assay [2], -1.17 (inactive) in assay [3], -0.0377 (inactive) in assay [4] and -0.187 (inactive) in assay [5].
Take `N#Cc1ccc(C(O)C2C=CC3C(=O)N(c4ccccc4)C(=O)C3N2Nc2ccccc2F)cc1` (stereo not drawn): the composite z-score in assay [1] is 0.339 (inactive); with XIP peptide (Xip251-270), 0.749. Further, the z-score was -0.85 in assay [2], -3.57 (inactive) in assay [3], -0.395 (inactive) in assay [4] and -0.0743 (inactive) in assay [5].
As for `C=CC1c2cc(O)c(OC)cc2CCN1Cc1cccc(OC(F)(F)F)c1` (stereo not drawn), the composite z-score in assay [1] is 1.81 (inactive); with XIP peptide (Xip251-270), 0.918. In addition, the z-score is -1.8 in assay [2], -4.91 (inactive) in assay [3], 0.08 (inactive) in assay [4] and 0.362 (inactive) in assay [5].
For the molecule `COc1ccc(C(O)C2C=CC3C(=O)N(C)C(=O)C3N2NC(=O)OC(C)(C)C)c2ccccc12` (stereo not drawn), the figures for the composite z-score (in assay [1]; with XIP peptide (Xip251-270)) were 0.661 (inactive) and 0.744, respectively. For the same molecule, the z-score in assay [2] is -0.526; in assay [3] it was -4.22 (inactive); in assay [4], 0.667 (inactive); in assay [5], 0.704 (inactive).
With `C=C(C)[C@@H]1CC=C(C(O)C2C=CC3C(=O)NC(=O)C3N2Nc2ccc(Cl)cc2Cl)CC1` (stereo partly drawn), the composite z-score in assay [1] is -0.245 (inactive); in the assay with XIP peptide (Xip251-270), 0.468. Moreover, the z-score was -0.52 in assay [2], -5.46 (inactive) in assay [3], 0.463 (inactive) in assay [4] and 0.154 (inactive) in assay [5].
Consider `CN(C)CCCC[C@@H]1NC(=O)[C@H]2C[C@@H](C(=O)NCCCCCN)[C@@H](c3cccc(OCCO)c3)N2C1=O`, for which the values for the composite z-score (in assay [1]; with XIP peptide (Xip251-270)) were 2.88 (inactive) and 0.84, respectively. In addition, the z-score in assay [2] was -0.419; in assay [3], -2.91 (inactive); in assay [4], 0.658 (inactive); in assay [5], 0.729 (inactive).
As for `COCCCNC(=O)[C@@]1(CCS(=O)(=O)c2ccccc2)N=C(c2ccc(OCCCO)cc2)O[C@H]1c1ccccc1N=[N+]=[N-]`, the composite z-score was 1.26 (inactive) in assay [1] and 0.839 with XIP peptide (Xip251-270). Besides, the z-score in assay [2] is -2.72; in assay [3] it was -3.94 (inactive); in assay [4], -0.662 (inactive); in assay [5] it was -0.624 (inactive).
For the molecule `O=C1C2C=CC(C(O)c3ccc4c(c3)OCO4)N(Nc3ccc([N+](=O)[O-])cc3)C2C(=O)N1c1ccccc1` (stereo not drawn), the composite z-score is -0.164 (inactive) in assay [1] and 0.473 with XIP peptide (Xip251-270). In addition, the z-score in assay [2] was -0.54; in assay [3], -4.87 (inactive); in assay [4], 0.0611 (inactive); in assay [5] it was -0.825 (inactive).
